# Experimental data as given in PubChem BioAssay (EPA / NIEHS).
# Inconclusive results are not listed. Activity calls are given as the source filed them. The calls were made as follows: active = hit-call score of the fitted dose curve at least 0.9, where 1 is the maximum; inconclusive = response in the unintended direction; inactive = score below 0.9.
# Legend:
# [1] = target: human Adrenergic, Beta 1 Receptor (Adrb1), ADRB1 (gene 153) (UniProt P08588); assay: NVS_GPCR_hAdrb1: NovaScreen (NVS) G Protein-Coupled Receptor Assay for human Adrenergic, Beta 1 Receptor (Adrb1) (AID 2283258)
# How it was run: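 Membranes/protein extracted from human neuroepithelioma cells, radioligand competition binding read by filtration and scintillation 2 h post-dose. Single 25 uM duplicate screen, then concentration-response follow-up; DMSO as negative control.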
# [2] = target: human Adrenergic, Alpha 2c Receptor (Adra2C), ADRA2C (gene 152) (UniProt P18825); assay: NVS_GPCR_hAdra2C: NovaScreen (NVS) G Protein-Coupled Receptor Assay for human Adrenergic, Alpha 2c Receptor (Adra2C) (AID 2283259)
# How it was run: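 Screened first in duplicate at 25 uM, with actives then run as concentration series. Membranes from Sf9 cells were exposed for 1 h, and displacement of radioligand was counted after filtration, using DMSO as baseline.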
# [3] = target: Beta-2 adrenergic receptor (Homo sapiens) (UniProt P07550); assay: NVS_GPCR_hAdrb2: NovaScreen (NVS) G Protein-Coupled Receptor Assay for human Adrenergic, Beta 2 Receptor (Adrb2) (AID 2283261)
# How it was run: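 Compounds screened in duplicate at 25 uM, then actives in concentration series. Human beta-2 receptor from CHO material, cell-free; radioligand displacement after 1 h measured by filtration and scintillation against DMSO baseline.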
# [4] = target: human Adrenergic, Beta 3 Receptor (Adrb3), ADRB3 (gene 155) (UniProt P13945); assay: NVS_GPCR_hAdrb3: NovaScreen (NVS) G Protein-Coupled Receptor Assay for human Adrenergic, Beta 3 Receptor (Adrb3) (AID 2283262)
# How it was run: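 A cell-free filter binding assay read by scintillation counting, with displacement of a specific radioligand measured after 1 hour. The receptor source was SK-N-MC extracts (cells pretreated with isoproterenol and 8-bromo-cAMP). Compounds were first tested at 25 uM in duplicate and then in concentration series.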
# [5] = target: human Dopamine Receptor D4.4 (DRD4.4), DRD4 (gene 1815) (UniProt P21917); assay: NVS_GPCR_hDRD4.4: NovaScreen (NVS) G Protein-Coupled Receptor Assay for human Dopamine Receptor D4.4 (DRD4.4) (AID 2283264)
# How it was run: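 Filter-binding assay with a tritiated or iodinated ligand, cell-free receptor prepared from CHO, 1 hour. Loss of bound radioactivity versus DMSO; single 25 uM duplicate screen, then concentration-response for actives.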
# [6] = target: human Dopamine Receptor D2 (DRD2), DRD2 (gene 1813) (UniProt P14416); assay: NVS_GPCR_hDRD2s: NovaScreen (NVS) G Protein-Coupled Receptor Assay for human Dopamine Receptor D2 (DRD2) (AID 2283266)
# How it was run: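 Test compound (25 uM, duplicate in the primary screen; concentration series at follow-up) competed with radioligand for human DRD2 in CHO-derived membrane protein. Filter-based scintillation counting was done 1.5 hours after dosing, with loss of signal analysed against DMSO.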
# [7] = target: human Histamine 1 Receptor (H1), HRH1 (gene 3269) (UniProt P35367); assay: NVS_GPCR_hH1: NovaScreen (NVS) G Protein-Coupled Receptor Assay for human Histamine 1 Receptor (H1) (AID 2283268)
# How it was run: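 Filter-based scintillation detection of radioligand binding to human H1, 1 h incubation; chemicals screened in duplicate at 25 uM, then concentration-response; signal loss relative to DMSO taken as activity.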
# [8] = target: human Endothelin Receptor Type A (ETA), EDNRA (gene 1909) (UniProt P25101); assay: NVS_GPCR_hETA: NovaScreen (NVS) G Protein-Coupled Receptor Assay for human Endothelin Receptor Type A (ETA) (AID 2283265)
# Protocol: NVS_GPCR_hETA is a biochemical, single-readout assay that uses extracted gene-proteins from Human neuroblastoma cells (SH-SY5Y) in a cell-free assay. Measurements were taken 3 hours after chemical dosing in a 96-well plate.NVS_GPCR_hETA is one of one assay component(s) measured or calculated from the NVS_GPCR_hETA assay. It is designed to make measurements of radioligand binding, a form of binding reporter, as detected with scintillation counting signals by Filter-based radiodetection technology.Data from the assay component NVS_GPCR_hETA was analyzed into 1 assay endpoint. This assay endpoint, NVS_GPCR_hETA, was analyzed in the positive analysis fitting direction relative to DMSO as the negative control and baseline of activity. […] Furthermore, this assay endpoint can be referred to as a primary readout, because the performed assay has only produced 1 assay endpoint. […]
# Binding assays used specific radioligands (tritiated, iodinated) with non-radioactive competitive displacement ligands in agonist or antagonist protocols (as indicated) and various reference compounds and inhibitors to titrate specific binding to receptors and transporters. Most enzyme assays (CYPs, kinases, phosphatases, proteases, HDACs) used recombinant protein and specific substrates (fluorescence mostly, some colorimetric and radioactive) and inhibitors, followed by a biochemical separation of substrate and product. […]
# [9] = target: Type-1 angiotensin II receptor (Homo sapiens) (UniProt P30556); assay: NVS_GPCR_hAT1: NovaScreen (NVS) G Protein-Coupled Receptor Assay for human Angiotensin II receptor type 1 (AT1) (AID 2283263)
# Protocol: NVS_GPCR_hAT1 is a biochemical, single-readout assay that uses extracted gene-proteins from KAN-TS in a tissue-based cell-free assay. Measurements were taken 3 hours after chemical dosing in a 48-well plate.NVS_GPCR_hAT1 is one of one assay component(s) measured or calculated from the NVS_GPCR_hAT1 assay. It is designed to make measurements of radioligand binding, a form of binding reporter, as detected with scintillation counting signals by Filter-based radiodetection technology.Data from the assay component NVS_GPCR_hAT1 was analyzed into 1 assay endpoint. This assay endpoint, NVS_GPCR_hAT1, was analyzed in the positive analysis fitting direction relative to DMSO as the negative control and baseline of activity. Using a type of binding reporter, loss-of-signal activity can be used to understand changes in the binding as they relate to the gene AGTR1. Furthermore, this assay endpoint can be referred to as a primary readout, because the performed assay has only produced 1 assay endpoint. To generalize the intended target to other relatable targets, this assay endpoint is annotated to the gpcr intended target family, where the subfamily is rhodopsin-like receptor.
# Binding assays used specific radioligands (tritiated, iodinated) with non-radioactive competitive displacement ligands in agonist or antagonist protocols (as indicated) and various reference compounds and inhibitors to titrate specific binding to receptors and transporters. Most enzyme assays (CYPs, kinases, phosphatases, proteases, HDACs) used recombinant protein and specific substrates (fluorescence mostly, some colorimetric and radioactive) and inhibitors, followed by a biochemical separation of substrate and product. All assays for the biochemical HTS were initially run in duplicate at a single concentration (10 uM for CYP450 assays and 25 uM for all others). Assay-chemical combinations meeting a pre-defined threshold (e.g., 30% inhibition and other criteria defined below) were then run in singleton concentration-response format with maximum concentration of 20 uM for CYPs and 50 uM for all others. […]
# [10] = target: human Endothelin Receptor Type B (ETB), EDNRB (gene 1910) (UniProt P24530); assay: NVS_GPCR_hETB: NovaScreen (NVS) G Protein-Coupled Receptor Assay for human Endothelin Receptor Type B (ETB) (AID 2283267)
# How it was run: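 Filter-based scintillation readout of radioligand displacement, 4 h, using membranes from human astrocytoma cells. Actives from a 25 uM duplicate screen were retested in concentration-response (top 50 uM) relative to DMSO baseline.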
# Sequence of human Adrenergic, Beta 1 Receptor (Adrb1), ADRB1 (gene 153) (P08588 whole entry, looked up): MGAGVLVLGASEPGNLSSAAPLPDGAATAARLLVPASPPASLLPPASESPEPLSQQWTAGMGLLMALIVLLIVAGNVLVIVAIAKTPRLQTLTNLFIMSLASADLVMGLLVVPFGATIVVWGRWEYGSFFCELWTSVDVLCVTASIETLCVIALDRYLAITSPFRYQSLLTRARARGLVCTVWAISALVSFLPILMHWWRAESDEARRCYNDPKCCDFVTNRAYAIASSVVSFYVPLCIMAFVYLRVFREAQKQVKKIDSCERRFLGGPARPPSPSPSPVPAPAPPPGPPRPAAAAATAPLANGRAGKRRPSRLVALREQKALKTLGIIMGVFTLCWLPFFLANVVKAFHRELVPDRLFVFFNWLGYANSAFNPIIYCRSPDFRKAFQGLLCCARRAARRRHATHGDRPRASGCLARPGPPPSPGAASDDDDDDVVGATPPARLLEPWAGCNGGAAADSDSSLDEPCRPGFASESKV
# Sequence of human Histamine 1 Receptor (H1), HRH1 (gene 3269) (P35367 whole entry, looked up): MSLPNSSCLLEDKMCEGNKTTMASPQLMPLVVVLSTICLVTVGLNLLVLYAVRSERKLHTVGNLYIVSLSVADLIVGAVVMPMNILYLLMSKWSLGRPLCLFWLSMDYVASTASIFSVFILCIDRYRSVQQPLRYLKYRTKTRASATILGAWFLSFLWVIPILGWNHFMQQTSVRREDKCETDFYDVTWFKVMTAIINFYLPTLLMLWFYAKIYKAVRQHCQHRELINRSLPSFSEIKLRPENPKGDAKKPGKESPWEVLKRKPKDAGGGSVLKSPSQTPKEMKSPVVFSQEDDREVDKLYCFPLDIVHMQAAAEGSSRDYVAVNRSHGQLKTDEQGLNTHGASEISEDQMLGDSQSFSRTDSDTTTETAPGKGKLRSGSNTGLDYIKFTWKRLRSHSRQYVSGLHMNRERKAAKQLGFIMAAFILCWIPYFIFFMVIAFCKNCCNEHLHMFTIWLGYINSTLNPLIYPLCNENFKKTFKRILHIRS
# Sequence of human Dopamine Receptor D2 (DRD2), DRD2 (gene 1813) (P14416 whole entry, looked up): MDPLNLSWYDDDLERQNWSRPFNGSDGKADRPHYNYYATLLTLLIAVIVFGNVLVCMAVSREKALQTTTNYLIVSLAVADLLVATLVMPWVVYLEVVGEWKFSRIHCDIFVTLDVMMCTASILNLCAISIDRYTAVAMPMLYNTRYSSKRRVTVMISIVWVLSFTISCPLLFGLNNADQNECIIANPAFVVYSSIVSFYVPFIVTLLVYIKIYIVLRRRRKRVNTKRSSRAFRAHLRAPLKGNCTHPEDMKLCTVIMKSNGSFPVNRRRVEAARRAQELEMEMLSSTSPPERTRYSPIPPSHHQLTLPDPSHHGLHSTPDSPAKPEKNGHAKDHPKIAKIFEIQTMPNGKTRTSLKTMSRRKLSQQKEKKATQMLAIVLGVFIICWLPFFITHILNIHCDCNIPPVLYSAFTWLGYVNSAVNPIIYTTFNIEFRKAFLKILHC
# Sequence of human Adrenergic, Beta 3 Receptor (Adrb3), ADRB3 (gene 155) (P13945 whole entry, looked up): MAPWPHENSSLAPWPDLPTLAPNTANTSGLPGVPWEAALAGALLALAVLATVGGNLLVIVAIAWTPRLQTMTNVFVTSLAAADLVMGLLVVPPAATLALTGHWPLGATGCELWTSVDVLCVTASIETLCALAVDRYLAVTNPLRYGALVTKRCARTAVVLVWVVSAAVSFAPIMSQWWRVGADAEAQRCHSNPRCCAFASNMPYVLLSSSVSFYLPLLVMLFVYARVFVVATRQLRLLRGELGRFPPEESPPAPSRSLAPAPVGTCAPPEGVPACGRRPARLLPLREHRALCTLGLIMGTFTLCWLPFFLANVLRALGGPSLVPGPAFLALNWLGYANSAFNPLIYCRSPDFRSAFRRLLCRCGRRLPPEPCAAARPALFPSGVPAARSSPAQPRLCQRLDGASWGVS
# Sequence of human Dopamine Receptor D4.4 (DRD4.4), DRD4 (gene 1815) (P21917 whole entry, looked up): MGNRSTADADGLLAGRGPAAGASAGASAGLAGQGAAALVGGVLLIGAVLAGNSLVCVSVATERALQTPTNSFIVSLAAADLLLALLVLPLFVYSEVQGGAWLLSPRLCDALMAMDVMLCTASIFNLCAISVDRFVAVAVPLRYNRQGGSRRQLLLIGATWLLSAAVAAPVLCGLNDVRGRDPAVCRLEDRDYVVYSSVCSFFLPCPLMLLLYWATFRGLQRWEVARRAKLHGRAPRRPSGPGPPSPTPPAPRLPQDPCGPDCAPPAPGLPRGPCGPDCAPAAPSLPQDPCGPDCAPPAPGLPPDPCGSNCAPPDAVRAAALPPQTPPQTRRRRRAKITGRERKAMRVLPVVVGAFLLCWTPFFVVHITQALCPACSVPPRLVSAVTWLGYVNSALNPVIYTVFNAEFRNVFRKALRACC
# Sequence of human Adrenergic, Alpha 2c Receptor (Adra2C), ADRA2C (gene 152) (P18825 whole entry, looked up): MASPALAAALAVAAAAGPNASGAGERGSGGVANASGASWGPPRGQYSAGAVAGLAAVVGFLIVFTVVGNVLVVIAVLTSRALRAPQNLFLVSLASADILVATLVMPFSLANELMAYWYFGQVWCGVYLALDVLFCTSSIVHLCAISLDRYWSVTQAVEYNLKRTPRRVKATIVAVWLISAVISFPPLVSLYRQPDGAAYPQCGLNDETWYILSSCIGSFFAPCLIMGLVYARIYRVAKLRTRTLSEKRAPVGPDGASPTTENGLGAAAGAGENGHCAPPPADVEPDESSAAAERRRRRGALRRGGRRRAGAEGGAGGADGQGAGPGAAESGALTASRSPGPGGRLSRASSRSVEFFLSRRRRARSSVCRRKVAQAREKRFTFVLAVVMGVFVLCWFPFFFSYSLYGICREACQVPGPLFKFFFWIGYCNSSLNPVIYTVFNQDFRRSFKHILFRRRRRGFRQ
# Sequence of Beta-2 adrenergic receptor (Homo sapiens) (P07550 whole entry, looked up): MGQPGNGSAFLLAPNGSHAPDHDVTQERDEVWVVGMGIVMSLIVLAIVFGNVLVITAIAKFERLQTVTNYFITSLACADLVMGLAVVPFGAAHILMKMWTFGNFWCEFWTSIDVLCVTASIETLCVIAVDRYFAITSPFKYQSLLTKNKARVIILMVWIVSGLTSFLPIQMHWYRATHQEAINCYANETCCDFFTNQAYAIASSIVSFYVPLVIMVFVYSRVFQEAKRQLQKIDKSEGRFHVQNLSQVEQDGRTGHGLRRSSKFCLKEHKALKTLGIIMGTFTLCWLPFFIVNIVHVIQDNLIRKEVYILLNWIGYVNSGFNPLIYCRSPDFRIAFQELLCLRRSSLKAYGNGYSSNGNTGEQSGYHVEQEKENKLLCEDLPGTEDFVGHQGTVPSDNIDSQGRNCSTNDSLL
# Sequence of human Endothelin Receptor Type B (ETB), EDNRB (gene 1910) (P24530 whole entry, looked up): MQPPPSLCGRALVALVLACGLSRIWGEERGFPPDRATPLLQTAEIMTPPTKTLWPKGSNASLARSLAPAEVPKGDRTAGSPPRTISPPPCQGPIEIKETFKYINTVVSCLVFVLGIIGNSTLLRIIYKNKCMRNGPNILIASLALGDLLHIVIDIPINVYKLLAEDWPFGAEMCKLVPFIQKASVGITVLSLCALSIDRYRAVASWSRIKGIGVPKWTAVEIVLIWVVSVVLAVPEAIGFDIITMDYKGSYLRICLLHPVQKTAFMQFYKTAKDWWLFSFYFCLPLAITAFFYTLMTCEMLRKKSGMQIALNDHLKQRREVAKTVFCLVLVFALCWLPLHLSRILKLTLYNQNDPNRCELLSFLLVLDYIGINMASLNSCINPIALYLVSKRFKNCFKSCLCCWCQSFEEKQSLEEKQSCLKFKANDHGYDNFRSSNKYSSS
# Sequence of Type-1 angiotensin II receptor (Homo sapiens) (P30556 whole entry, looked up): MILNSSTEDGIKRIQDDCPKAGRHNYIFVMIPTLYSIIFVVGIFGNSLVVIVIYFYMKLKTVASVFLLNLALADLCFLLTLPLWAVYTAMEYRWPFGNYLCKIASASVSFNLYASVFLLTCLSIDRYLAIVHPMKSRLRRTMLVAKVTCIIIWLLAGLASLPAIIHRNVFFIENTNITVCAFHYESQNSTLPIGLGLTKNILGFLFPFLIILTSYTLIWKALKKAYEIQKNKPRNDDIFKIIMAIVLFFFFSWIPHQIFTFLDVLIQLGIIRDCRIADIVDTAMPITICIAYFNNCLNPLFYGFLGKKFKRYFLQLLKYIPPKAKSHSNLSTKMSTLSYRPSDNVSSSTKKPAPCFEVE
# Sequence of human Endothelin Receptor Type A (ETA), EDNRA (gene 1909) (P25101 whole entry, looked up): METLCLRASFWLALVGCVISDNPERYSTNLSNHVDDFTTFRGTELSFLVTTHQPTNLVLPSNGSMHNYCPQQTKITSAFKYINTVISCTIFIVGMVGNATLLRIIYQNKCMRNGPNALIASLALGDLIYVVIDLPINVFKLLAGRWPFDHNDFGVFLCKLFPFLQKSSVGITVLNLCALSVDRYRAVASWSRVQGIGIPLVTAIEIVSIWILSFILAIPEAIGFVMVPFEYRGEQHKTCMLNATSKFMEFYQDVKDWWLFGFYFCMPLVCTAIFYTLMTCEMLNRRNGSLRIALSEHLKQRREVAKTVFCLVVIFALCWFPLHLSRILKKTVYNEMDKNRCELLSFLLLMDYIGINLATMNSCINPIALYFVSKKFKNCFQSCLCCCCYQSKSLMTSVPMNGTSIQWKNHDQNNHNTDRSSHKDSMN
structure (smiles),measurement,setting,value
c1ccc(C(O[C@@H]2CCCN(CCc3ccc4c(c3)OCO4)C2)c2ccccc2)cc1,AC50,[1],25 µM (active)
same,AC50,[2],2.51 µM (active)
same,AC50,[3],13.5 µM (active)
same,outcome,[4],inactive
same,AC50,[5],14.8 µM (active)
same,AC50,[6],5.47 µM (active)
same,AC50,[7],5.62 µM (active)
O=c1[nH]cnc2c1ncn2[C@H]1CC[C@@H](CO)O1,outcome,[5],inactive
same,AC50,[6],32.7 µM (active)
COc1cc(C(C)C)c2c(c1)S(=O)(=O)N(COc1cc(=O)n3cccc(OCCN4CCCCC4)c3n1)C2=O,AC50,[2],0.424 µM (active)
same,AC50,[6],1.6 µM (active)
O=C(O)c1ccc2c(c1)nc(C(=O)NC1CCN(C3CC3)CC1)n2Cc1cc(-c2ccc(Cl)s2)on1,outcome,[2],inactive
CC[C@H](C)C(=O)O[C@H]1C[C@H](O)C=C2C=C[C@H](C)[C@H](CC[C@@H](O)C[C@@H](O)CC(=O)O)[C@H]21,outcome,[8],inactive
O=C(NO)C1(NS(=O)(=O)c2ccc(Oc3ccc(F)cc3)cc2)CCOCC1,AC50,[5],25 µM (active)
CCN(CC)C(=S)SSC(=S)N(CC)CC,AC50,[1],2.55 µM (active)
same,outcome,[9],inactive
CCCCCCCCCCCCCCCCOS(=O)(=O)O,AC50,[1],3.47 µM (active)
same,AC50,[2],3.6 µM (active)
same,AC50,[5],12.5 µM (active)
same,outcome,[6],inactive
same,AC50,[7],18.1 µM (active)
CCCCCCCC/C=C\CCCCCCCC(=O)OC[C@@H](O)[C@H]1OC[C@H](O)[C@H]1O,AC50,[1],43.1 µM (active)
CCn1nc(C)c2c1C(=O)NCC(c1ccc(O)cc1)=N2,outcome,[2],inactive
same,outcome,[4],inactive
same,outcome,[7],inactive
OCC(CO)(CO)CO,outcome,[4],inactive
same,outcome,[10],inactive
CC(C)CCCCCCOC(=O)C1CCCCC1C(=O)OCCCCCCC(C)C (stereo not drawn),outcome,[3],inactive
